According to PubChem BioAssay (NCATS):
Records with an inconclusive call do not appear. Active and inactive are the calls of the source. Unless noted, the rule behind the calls is not given here.

What was measured:
[1] = qHTS profiling of the MIPE4 collection as inhibitors of Plasmodium falciparum (DD2) proliferation (Rep 2) (AID 743346); conditions: P. falciparum Dd2 in erythrocytes, SYBR Green DNA, 72 h; at 28.5 µM unless noted
Procedure, shortened: (§1)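 Erythrocytes infected with P. falciparum (0.3% parasitemia, 2.5% hematocrit) incubated with compounds 72 h at 37 C, 5% CO2. Lysis with saponin/Triton buffer containing SYBR Green I, overnight at room temperature in the dark; DNA fluorescence (485/535 nm) normalised to 0.29 uM artemisinin and DMSO.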

[2] = qHTS profiling of the MIPE4 collection as inhibitors of Plasmodium falciparum (HB3) proliferation (AID 743347);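 note: plate controls were DMSO vehicle wells for no effect and artemisinin wells for full effect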; conditions: P. falciparum HB3 in erythrocytes, SYBR Green DNA, 72 h; at 28.5 µM unless noted
Procedure, shortened: as §1

[3] = High-throughput drug toxicity screening in the BPDCN cell line Cal-1 (AID 1224825); conditions: Cal-1 BPDCN cell viability, qHTS; at 45.8 µM (top of the series) unless noted
Procedure, shortened: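 500 Cal-1 cells/well, RPMI + glutamine + 10% FBS (phenol red-free); cpd added by pin tool; 48 h, 37C, 5% CO2; CTG 15 min RT, lumi read. Normalised: DMSO 100%, bortezomib 9.2 uM 0%.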

[4] = qHTS assay for measurement of the activity of small molecule inhibitors on Zika virus induced Caspase-3 activity in human iPSC derived neural progenitor cells (hNPCs) (AID 1224857; active = well fitted inhibition curve with a large enough effect; note: nearly all actives have a fitted effect of over 65% in size; note: potency is the fitted concentration of half-maximal effect)
Procedure, shortened: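 Caspase-3/7 induction by a 6-hour ZIKV infection was quantified with a luminescent Caspase-Glo 3/7 reagent incubated 30 minutes at room temperature. Compounds were preincubated with hNPCs for 1 hour; inhibition was calculated against uninfected and infected control wells.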

[5] = qHTS assay for measurement of the activity of small molecule inhibitors on Zika virus induced Caspase-3 activity in human astrocytoma cells (AID 1224859; active = well fitted inhibition curve with a large enough effect;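 note: plate controls were ZIKV-infected untreated cells for no effect and uninfected cells for full effect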)
Procedure, shortened: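 In SNB-19 cells plated at 250 cells/well and grown 16-20 h, compounds were applied 1 h before ZIKV (2 FFU/cell). Six hours later caspase-3/7 luminescence was recorded.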

[6] = qHTS Screen of the MIPE 4.0 Collection Against Ewings Sarcoma (TC32) (AID 1259256; active = well fitted inhibition curve with a large enough effect; note: nearly all actives have a fitted effect of over 45% in size; note: potency is the fitted concentration of half-maximal effect)
Procedure, shortened: (§2)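 CellTiter-Glo luminescence after 48 h compound exposure (titration) gave viability; percent activity used DMSO-treated cells as no inhibition and medium-only wells as full inhibition. Cells grown in RPMI/5% FBS, dosed 4 h post-seeding.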

[7] = High-throughput drug toxicity screening in the BPDCN cell line Gen2.2 (AID 1224824); conditions: Gen2.2 BPDCN cells; at 45.8 µM (top of the series) unless noted;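 note: cells exposed to compounds for 48 h before reading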
Procedure, shortened: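 Readout is ATP luminescence from Gen2.2 cells after two days of drug exposure in serum-containing medium at 37 °C. Values express percent activity, with vehicle defining full signal and 9.2 uM bortezomib defining zero.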

[8] = qHTS Screen of the MIPE 4.0 Collection Against Ewings Sarcoma (TC71) (AID 1259253; active = well fitted inhibition curve with a large enough effect; note: nearly all actives have a fitted effect of over 40% in size; note: potency is the fitted concentration of half-maximal effect)
Procedure, shortened: as §2

[9] = qHTS Screen of the MIPE 4.0 Collection Against Ewings Sarcoma (EW8) (AID 1259255; active = well fitted inhibition curve with a large enough effect; note: nearly all actives have a fitted effect of over 35% in size; note: potency is the fitted concentration of half-maximal effect;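 for viability: 100% = DMSO-treated cells and 0% = medium-only wells without cells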)
Procedure, shortened: as §2

SMILES	parasite growth, % of control (lower = inhibition) [1]	growth, % of control [2]	viability (% of control) [3]	Potency [4]	Potency [5]	Potency [6]	cell viability, % of control (lower = more cytotoxic) [7]	Potency [8]	Potency [9]
CON=C(C(=O)N[C@@H]1C(=O)N2C(C(=O)OCOC(=O)C(C)(C)C)=C(C=Cc3scnc3C)CS[C@H]12)c1csc(N)n1	73%	84.9%	115%	inactive	inactive				
O=C(O)c1c(Cl)c(Cl)c(Cl)c(Cl)c1-c1c2cc(I)c(=O)c(I)c-2oc2c(I)c(O)c(I)cc12	80.2%	88.8%	55.1%	inactive					
CNC1CCC(N(Cc2cccc(-c3ccncc3)c2)C(=O)c2sc3c(F)ccc(F)c3c2Cl)CC1 (stereo not given)	23.7%	6.39%	0.705%	inactive	inactive				
O=C(O)C(O)Cc1ccc(O)c(O)c1 (stereo not given)	65.6%	106%	105%	inactive		inactive			
CC=CCC(C)C(O)C1C(=O)NC(CC)C(=O)N(C)CC(=O)N(C)C(CC(C)C)C(=O)NC(C(C)C)C(=O)N(C)C(CC(C)C)C(=O)NC(C)C(=O)NC(C)C(=O)N(C)C(CC(C)C)C(=O)N(C)C(CC(C)C)C(=O)N(C)C(C(C)C)C(=O)N1C (stereo not given)	13.2%	4.04%				inactive	8.39%		
CC(=NNC(=S)N1CCC1)c1ccccn1	10.5%	6.19%	9.75%	16.6 µM (active)				0.0053 µM (active)	
COc1cccc([C@@H](C)NCCCc2ccccc2Cl)c1	13.3%	7.8%	66.2%	inactive	inactive	inactive			inactive
CNC(=O)c1ccc2cc(C3(O)CCn4cncc43)ccc2c1 (stereo not given)	74.8%	55%	94.8%	inactive	inactive				inactive
CC(=Cc1ccccc1)C=C1SC(=S)N(CC(=O)O)C1=O	81.2%	98.1%	125%		inactive			inactive	inactive
O=C(Nc1c(Cl)cncc1Cl)c1ccc(OC(F)F)c(OCC2CC2)c1	67.9%	100%	105%	inactive					inactive
COCCOc1nc(-c2ccc(Cl)c(Cl)c2)n(-c2ccc(NC(=O)CCl)cc2)n1	31.7%	30.2%	37.2%				114%		
O=C(Nc1ccccc1-c1cn2c(CN3CCNCC3)csc2n1)c1cnc2ccccc2n1								23.5 µM (active)	
c1ccc2c(Cc3c[nH]c4ccccc34)c[nH]c2c1						4.18 µM (active)		4.18 µM (active)	14.8 µM (active)
